# In PubChem BioAssay (EPA / NIEHS):
# Records with an inconclusive call do not appear. Activity calls are given as the source filed them. The calls were made as follows, unless noted: active = hit-call score of the fitted dose curve at least 0.9, where 1 is the maximum; inactive = score below 0.9.
# What was measured:
# [1] = CEETOX_H295R_DOC_noMTC: CeeTox H295R High-throughput Steroidogenesis Assay for DOC, maximum tolerated concentration (MTC) filtered results only (AID 2283918); settings: actives raise or lower the signal
# How it was run: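 11-Deoxycorticosterone secreted by human adrenal H295R cells quantified by HPLC-MS/MS after 48 h chemical exposure (0.1% DMSO), following 48 h 10 uM forskolin prestimulation. Concentrations not filtered by MTT-derived MTC; bidirectional fitting.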
# [2] = CEETOX_H295R_PROG_noMTC: CeeTox H295R High-throughput Steroidogenesis Assay for Progesterone (PROG), maximum tolerated concentration (MTC) filtered results only (AID 2283920); settings: actives raise or lower the signal
# How it was run: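 H295R cells; forskolin 10 uM x 48 h prestim; test cpd 48 h, 0.1% DMSO final; media progesterone via LC-MS/MS; bidirectional fit vs DMSO; no MTT-based MTC filter applied.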
# DIO3 (gene 1735) = assay: CCTE_GLTED_hDIO3: CCTE's human Deiodinase 3 (DIO3) Inhibition Assay, Great Lakes Toxicology and Ecology Division (GLTED) Lab (AID 2284055; active = hit-call score of the fitted dose curve at least 0.9, where 1 is the maximum;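 also: potency is for inhibition seen as loss of released iodide signal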)
# How it was run: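 Absorbance from the Sandell-Kolthoff reaction reports iodide released by human DIO3 during a 3-hour incubation with chemical. Inhibition scored as signal loss against DMSO controls.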
# [3] = TOX21_PR_BLA_Followup_Agonist_viability: Viability Assessment in the Tox21 HEK293 Progesterone Receptor (PR) Agonism Beta-lactamase Follow-Up Assay (AID 2283935; active = hit-call score of the fitted dose curve at least 0.9, where 1 is the maximum;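 also: cells exposed to compound for 16 hr at 37 °C; signal loss means lower viability so actives are cytotoxic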)
# How it was run: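 HEK293T PR-UAS-bla, 3,000 cells/well, 2% CS-FBS; 6 hr pre-incubation; cpd in DMSO, 16 hr 37C; LiveBLAzer 2 hr RT, then CellTiter-Glo 30 min RT, luminescence. Decrease = lost viability.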
# [4] = TOX21_PR_BLA_Followup_Antagonist_viability: Viability Assessment in the Tox21 HEK293 Progesterone Receptor (PR) Antagonism Beta-lactamase Follow-Up Assay (AID 2283936; active = hit-call score of the fitted dose curve at least 0.9, where 1 is the maximum;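 also: hits lower the luminescence signal meaning cytotoxicity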)
# How it was run: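 PR-UAS-bla HEK293T cells (3,000/well, 2% charcoal-stripped FBS) given compound plus R5020 agonist, 16 h at 37C. CellTiter-Glo added after bla read, 30 min at room temperature; luminescence loss indicates cytotoxicity.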
# [5] = TOX21_PR_LUC_Followup_Antagonist_viability: Viability Assessment in the Tox21 HEK293 Progesterone Receptor (PR) Antagonism Luciferase Follow-Up Assay (AID 2283940; active = hit-call score of the fitted dose curve at least 0.9, where 1 is the maximum)
# How it was run: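 Multiplexed viability counter-screen: after 5 days in charcoal-stripped-FBS medium, HEK293-PR-A-luc cells are plated, pinned with DMSO-dissolved compounds for 16 h at 37C, and ATP content is quantified luminescently via CellTiter-Glo.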
# [6] = TOX21_PR_LUC_Followup_Agonist_viability: Viability Assessment in the Tox21 HEK293 Progesterone Receptor (PR) Agonism Luciferase Follow-Up Assay (AID 2283941; active = hit-call score of the fitted dose curve at least 0.9, where 1 is the maximum;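 also: loss of signal means cytotoxicity so actives lower viability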)
# How it was run: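 Cells were kept 5 days in charcoal-stripped serum medium before plating HEK293-PR-A-luc at 3,000 cells/well. After 5 h they received DMSO-dissolved compound and incubated 16 h at 37C. Viability was taken from CellTiter-Glo ATP luminescence.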
# AR (gene 367) = AR (gene 367) (UniProt P10275); assay: ACEA_AR_agonist_80hr: ACEA Biosciences xCELLigence Real-Time Cell Analysis on Androgen Receptor Agonism for Proliferation (AID 2283783; active = hit-call score of the fitted dose curve at least 0.9, where 1 is the maximum;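 also: hits increase impedance growth signal above DMSO baseline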)
# AR (gene 367), sequence (P10275 whole entry, looked up): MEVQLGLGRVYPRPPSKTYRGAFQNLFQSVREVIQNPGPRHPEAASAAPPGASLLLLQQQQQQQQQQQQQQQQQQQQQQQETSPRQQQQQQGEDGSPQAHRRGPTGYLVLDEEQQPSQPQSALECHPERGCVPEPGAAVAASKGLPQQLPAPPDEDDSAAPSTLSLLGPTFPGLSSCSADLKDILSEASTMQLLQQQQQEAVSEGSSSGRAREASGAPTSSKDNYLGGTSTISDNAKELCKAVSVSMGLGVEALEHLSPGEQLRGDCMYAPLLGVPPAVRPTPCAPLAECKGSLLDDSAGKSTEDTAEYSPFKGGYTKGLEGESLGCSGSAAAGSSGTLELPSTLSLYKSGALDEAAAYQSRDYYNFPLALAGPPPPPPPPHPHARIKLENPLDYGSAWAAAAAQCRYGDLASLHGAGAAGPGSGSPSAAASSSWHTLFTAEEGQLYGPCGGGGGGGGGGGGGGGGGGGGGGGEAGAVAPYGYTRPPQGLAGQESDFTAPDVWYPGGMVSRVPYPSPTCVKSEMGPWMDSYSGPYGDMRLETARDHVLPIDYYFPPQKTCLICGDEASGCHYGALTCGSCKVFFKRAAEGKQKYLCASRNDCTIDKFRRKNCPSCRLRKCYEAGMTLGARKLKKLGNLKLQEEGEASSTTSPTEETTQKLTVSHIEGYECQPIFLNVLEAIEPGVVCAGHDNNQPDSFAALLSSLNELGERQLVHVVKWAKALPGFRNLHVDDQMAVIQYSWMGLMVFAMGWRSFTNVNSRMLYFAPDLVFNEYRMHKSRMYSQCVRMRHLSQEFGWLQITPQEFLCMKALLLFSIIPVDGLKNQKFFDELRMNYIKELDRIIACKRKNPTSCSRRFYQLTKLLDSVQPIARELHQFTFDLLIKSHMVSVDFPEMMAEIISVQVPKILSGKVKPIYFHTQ
# How it was run: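 Androgen-driven proliferation in 22Rv1 cells is tracked as electrical impedance, taken 80 h after continuous exposure to compound (eight concentrations, 1:4 steps, maximum 100 uM final). Activity is fitted in the positive direction with DMSO as baseline.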
# [7] = target: Sodium channel protein type 1 subunit alpha (Rattus norvegicus) (UniProt P04774); assay: NVS_IC_rNaCh_site2: NovaScreen (NVS) Ion Channel Assay for rat Sodium Channel, Site 2 (NaCh) (AID 2283322; active = hit-call score of the fitted dose curve at least 0.9, where 1 is the maximum;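 also: hit means loss of radioligand binding signal relative to DMSO so AC50 marks displacement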)
# How it was run: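 Membranes: rat forebrain. Format: competitive radioligand displacement, filter separation, scintillation readout, 1 h exposure. Primary screen in duplicate at 25 uM; actives retested in concentration series.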
# [8] = target: human Thyroid Receptor Alpha (TRa), THRA (gene 7067) (UniProt P10827); assay: NVS_NR_hTRa_Antagonist: NovaScreen (NVS) Nuclear Receptor Binding Assay for human Thyroid Receptor Alpha Antagonism (TRa) (AID 2283362; active = hit-call score of the fitted dose curve at least 0.9, where 1 is the maximum;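 also: activity is loss of signal relative to DMSO baseline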)
# human Thyroid Receptor Alpha (TRa), THRA (gene 7067), sequence (P10827 whole entry, looked up): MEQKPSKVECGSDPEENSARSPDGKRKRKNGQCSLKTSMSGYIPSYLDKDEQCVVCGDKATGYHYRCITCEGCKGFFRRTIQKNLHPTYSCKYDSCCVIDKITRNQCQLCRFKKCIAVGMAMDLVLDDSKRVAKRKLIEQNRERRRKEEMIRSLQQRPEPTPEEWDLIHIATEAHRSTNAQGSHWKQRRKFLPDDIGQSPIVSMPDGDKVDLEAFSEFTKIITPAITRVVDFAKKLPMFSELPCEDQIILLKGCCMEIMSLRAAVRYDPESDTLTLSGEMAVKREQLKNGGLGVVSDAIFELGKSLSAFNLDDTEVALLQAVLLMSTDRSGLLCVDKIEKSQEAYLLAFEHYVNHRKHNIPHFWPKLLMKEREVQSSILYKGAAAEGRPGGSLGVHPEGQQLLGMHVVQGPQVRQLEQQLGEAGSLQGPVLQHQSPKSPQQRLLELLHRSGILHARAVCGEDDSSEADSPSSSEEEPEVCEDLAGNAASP
# How it was run: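 AlphaLISA chemiluminescent immunoassay readout, taken 1 h post-dosing in a cell-free system with extracted protein. Activity was scored as signal loss against DMSO negative control, from duplicate single-concentration (25 uM) testing followed by concentration-response follow-up.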
# [9] = UKN5_HCS_SBAD2_cell_viability: Viability Assessment in the University of Konstanz (UKN) Leist Lab Neurite Outgrowth Assay in human iPSC-derived immature Dorsal Root Ganglia Neurons (UKN5) (AID 2284056)
# How it was run: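 iPSC-derived immature peripheral neurons (SBAD2) seeded on Matrigel with CHIR99021, SU5402 and DAPT, dosed 1 h later for 24 h. Viability from Hoechst H-33342 and calcein-AM live staining, high-content imaging; bidirectional fit versus DMSO.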
# [10] = UKN5_HCS_SBAD2_neurite_outgrowth: University of Konstanz (UKN) Leist Lab Neurite Outgrowth Assay in human iPSC-derived immature Dorsal Root Ganglia Neurons (UKN5) (AID 2284070); settings: actives raise or lower the signal
# How it was run: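 Read-out: calcein-AM-stained neurite area by high-content imaging, Hoechst H-33342 for viability, after 24 h exposure of iPSC-derived immature dorsal root ganglia neurons. Activity fitted in both directions relative to DMSO baseline.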
# [11] = IUF_NPC1b_proliferation_BrdU_72hr: Leibniz Research Institute for Environmental Medicine (IUF) 72-hour Neural Progenitor Cell Bromodeoxyuridine (BrdU) Proliferation Assay (NPC1b) (AID 2284207)
# How it was run: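 Proliferation of primary human neural progenitor cells: 72 h compound treatment at 37C, 5% CO2, pH 7.2-7.6, in EGF/FGF-containing medium. Readout is BrdU uptake (last 16 h) by chemiluminescent ELISA, normalised to DMSO.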
# [12] = IUF_NPC1a_proliferation_area_72hr: Leibniz Research Institute for Environmental Medicine (IUF) 72-hour Neural Progenitor Cell Proliferation Area Assay (NPC1a) (AID 2284208)
# How it was run: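 hNPC spheres (human fetal cortex, GW 16-19), one per poly-Hema U-bottom well; EGF+FGF medium; dosed day 0, no re-dosing; 72 h, 37C, 5% CO2; phase-contrast sphere area; DMSO = baseline; minus-GF = positive ctrl.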
# [13] = IUF_NPC1_viability_72hr: Viability Assessment at 72 hours in the Leibniz Research Institute for Environmental Medicine (IUF) Neural Progenitor Cell Proliferation Assay (NPC1) (AID 2284209)
# How it was run: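 hNPC spheres, 1/well, EGF+FGF medium, 37C/5% CO2; dosed day 0, 72 h, no re-dosing. Resazurin reduction (alamar blue) fluorescence; DMSO = negative control/baseline; growth-factor-free wells as positive control.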
# [14] = IUF_NPC2c_oligodendrocyte_migration_120hr: Leibniz Research Institute for Environmental Medicine (IUF) 120-hour Neural Progenitor Cell Migration Assay for Oligodendrocyte Migration (NPC2c) (AID 2284297);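 also: O4-positive oligodendrocyte migration distance divided by radial glia migration distance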
# How it was run: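 hNPC spheres (GW 16-19 cortex), PDL/laminin, DMEM/F12 3:1 + 1% N2, 37C. Dosing day 0–5, half feed day 3, DMSO ≤0.1%. Fixed 120 h; O4 ICC + Hoechst, HCI. Readout: mean oligodendrocyte distance from sphere edge / radial glia distance.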
# [15] = IUF_NPC2a_radial_glia_migration_120hr: Leibniz Research Institute for Environmental Medicine (IUF) 120-hour Neural Progenitor Cell Migration Assay for Radial Glia Migration (NPC2a) (AID 2284298)
# How it was run: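 Hoechst-stained nuclei imaged at 120 h; algorithm maps sphere core by densest nuclei, sets migration edge at density threshold, gives radial glia migration distance (um) per well vs DMSO. hNPC spheres (0.3 mm), PDL/laminin, DMEM/F12 3:1 + 1% N2.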
# [16] = IUF_NPC2a_radial_glia_migration_72hr: Leibniz Research Institute for Environmental Medicine (IUF) 72-hour Neural Progenitor Cell Migration Assay for Radial Glia Migration (NPC2a) (AID 2284299)
# How it was run: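 Primary hNPC spheres, fetal brain GW 16-19, on PDL/laminin; DMEM/F12 3:1 + 1% N2. Compound dosed day 0, 7 conc. + SC, half-medium refresh day 3. 72 h brightfield, migration distance core-to-front (um), 4 directions averaged.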
# [17] = IUF_NPC2b_neuronal_migration_120hr: Leibniz Research Institute for Environmental Medicine (IUF) 120-hour Neural Progenitor Cell Migration Assay for Neuron Migration (NPC2b) (AID 2284300)
# How it was run: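 hNPC spheres, PDL/laminin, DMEM:F12 3:1 + 1% N2, 37C/5% CO2; 7 concentrations + solvent control (DMSO ≤0.1%), 5 d exposure, half-feed day 3. Fix 120 h, TUBB3 ICC, HCI: mean neuron migration distance ÷ glia distance.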
# [18] = IUF_NPC3_neuronal_differentiation_120hr: Leibniz Research Institute for Environmental Medicine (IUF) 120-hour Neuronal Differentiation Assay (NPC3) (AID 2284301)
# How it was run: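 Single 0.3 mm neurospheres from human fetal cortex were plated in differentiation medium containing test compound. Medium was half-replaced on day 3. After 120 h cells were fixed, immunostained and imaged, and neuronal fraction was scored against DMSO control.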
smiles,measurement,setting,value
Sc1nc2ccccc2s1,outcome,[1],inactive
same,outcome,[2],inactive
same,AC50,DIO3 (gene 1735),61.3 µM (active)
C[C@H]1C[C@H]2[C@@H]3CCC4=CC(=O)C=C[C@]4(C)[C@@]3(F)[C@@H](O)C[C@]2(C)[C@@]1(O)C(=O)CO,outcome,[3],inactive
same,outcome,[4],inactive
same,outcome,[5],inactive
same,outcome,[6],inactive
CO[Si](CCCNCCN)(OC)OC,outcome,AR (gene 367),inactive
O=C(C(=O)c1ccccc1)c1ccccc1,outcome,[7],inactive
C=C1CC[C@H]2C[C@@H]1C2(C)C,outcome,[8],inactive
Oc1cccc2ccccc12,outcome,[9],inactive
same,outcome,[10],inactive
same,outcome,[11],inactive
same,outcome,[12],inactive
same,AC50,[13],2.44 µM (active)
same,outcome,[14],inactive
same,outcome,[15],inactive
same,outcome,[16],inactive
same,outcome,[17],inactive
same,outcome,[18],inactive
CC[N+](CC)(CC(=O)Nc1c(C)cccc1C)Cc1ccccc1,AC50,[7],3.49 µM (active)
Cc1cc(C)c(S(=O)(=O)O)cc1N=Nc1cc(S(=O)(=O)O)c2ccccc2c1O,AC50,[8],29.5 µM (active)
same,outcome,AR (gene 367),inactive
c1cc[c]([Bi]([c]2ccccc2)[c]2ccccc2)cc1,outcome,[3],inactive
same,outcome,[4],inactive
same,outcome,[5],inactive
same,outcome,[6],inactive
COC(=O)[C@]1(C)CCC[C@@]2(C)[C@H]1CC=C1C=C(C(C)C)CC[C@@H]12,AC50,DIO3 (gene 1735),36 µM (active)
CC1(C)S[C@@H]2[C@H](NC(=O)[C@H](N)c3ccccc3)C(=O)N2[C@H]1C(=O)O,outcome,[9],inactive
same,outcome,[10],inactive
O=C(O)c1ccccc1C(=O)O,outcome,[1],inactive
same,outcome,[2],inactive
NC(N)=Nc1nc(CSCCC(N)=NS(N)(=O)=O)cs1,outcome,[11],inactive
same,outcome,[12],inactive
same,outcome,[13],inactive
same,outcome,[14],inactive
same,outcome,[15],inactive
same,outcome,[16],inactive
same,outcome,[17],inactive
same,outcome,[18],inactive
